This is part of a sample that, as a whole, favours compounds with a hit. Of some 83,000 tested, about 20% had one in any assay.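 Each cell line was grown in a 96-well plate and treated with one concentration of compound for 48 hours. Values below 10 were considered active.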 Values without a mark were called inactive. Activity calls are given as the source filed them.

The record followed here is PubChem BioAssay (NCI).

Test systems include HCT-15 colon; HT29 colon; SNB-75 CNS; SNB-19 CNS; U251 CNS; PC-3 prostate; SK-MEL-5 melanoma; UACC-62 melanoma; LOX IMVI melanoma; SK-MEL-28 melanoma; SK-MEL-2 melanoma; EKVX NSCLC; SN12C renal; UO-31 renal; TK-10 renal; ACHN renal; A498 renal; CCRF-CEM leukemia; MOLT-4 leukemia; SR leukemia.
Holding throughout (assay): NCI-60 one-dose screen, 48 h (100 = growth as untreated, 0 = no growth, -100 = all killed)
Common to all, as to conditions: 10 µM unless noted

With `CCOC(=O)c1c(C)nc2c(c1N)/C(=C/c1cccs1)C(=O)N2Cc1ccccc1`, the growth in the assay on HCT-15 colon was 19.5%; with HT29 colon, 57.3%; in the assay with SNB-75 CNS it was 72.6%; in the assay on SNB-19 CNS, 68.1%; in the assay on U251 CNS, 49.8%; in the assay with PC-3 prostate it was 51.8%. The growth was 83.8% in the assay on SK-MEL-5 melanoma; 67.6% with UACC-62 melanoma; 36.4% with LOX IMVI melanoma; 90.2% in the assay with SK-MEL-28 melanoma; 60% in the assay with SK-MEL-2 melanoma; 82% in the assay with EKVX NSCLC. In addition, the growth was 73.2% in the assay with SN12C renal; 45.6% in the assay on UO-31 renal; 90.1% with TK-10 renal; 79.7% in the assay with ACHN renal; 70.2% with A498 renal; 29.8% with CCRF-CEM leukemia. Moreover, the growth with MOLT-4 leukemia was 18.8%; in the assay on SR leukemia, 9.76% (active).

`COc1ccc(C2=NN(c3ccc(S(N)(=O)=O)cc3)C(c3ccc(Cl)cc3)C2)c(O)c1` (stereo unspecified): the growth with HCT-15 colon was 52.7%; in the assay on HT29 colon, 49.9%; in the assay with SNB-75 CNS, 70.1%; in the assay on SNB-19 CNS, 85.3%; in the assay on U251 CNS, 57.7%; with PC-3 prostate it was 27.7%. Moreover, the growth was 75.4% with SK-MEL-5 melanoma; 52.9% with UACC-62 melanoma; 77.2% in the assay with LOX IMVI melanoma; 74.9% with SK-MEL-28 melanoma; 87.9% with SK-MEL-2 melanoma; 56% in the assay on EKVX NSCLC. Besides, the growth in the assay with SN12C renal was 73%; in the assay on UO-31 renal it was 60.3%; in the assay on TK-10 renal, 53.7%; in the assay on ACHN renal it was 65%; in the assay with A498 renal it was 47.2%; in the assay on CCRF-CEM leukemia, 26.8%. The growth is 32.5% with MOLT-4 leukemia and 16.1% in the assay with SR leukemia.

Consider `COc1ccc(C(=O)c2cc(OC)c(OC)c(OC)c2)cc1OC(=O)CCl`, for which the growth was 17% with HCT-15 colon; 21.6% with HT29 colon; 60.8% in the assay with SNB-75 CNS; 31.3% in the assay with SNB-19 CNS; -16.9% (active) in the assay on U251 CNS; 17% in the assay on PC-3 prostate. In addition, the growth is -34% (active) with SK-MEL-5 melanoma; 45.2% in the assay on UACC-62 melanoma; 19% in the assay with LOX IMVI melanoma; 60.8% in the assay on SK-MEL-28 melanoma; 26.1% with SK-MEL-2 melanoma; 70.2% in the assay on EKVX NSCLC. Further, the growth is 32% with SN12C renal; 44.8% in the assay with UO-31 renal; 63.6% in the assay on TK-10 renal; 40.2% in the assay on ACHN renal; 59.3% with A498 renal; 18.4% in the assay with MOLT-4 leukemia. For the same molecule, the growth with SR leukemia is 13.4%.

Turning to `CSc1nc(-c2ccco2)c2c(N)[nH]nc2n1`, the growth with HCT-15 colon was 102%; with HT29 colon, 93.6%; with SNB-75 CNS, 103%; in the assay with SNB-19 CNS, 110%; in the assay on U251 CNS it was 103%; in the assay with PC-3 prostate, 101%. For the same molecule, the growth was 100% in the assay with SK-MEL-5 melanoma; 92.2% with UACC-62 melanoma; 92.3% with LOX IMVI melanoma; 112% in the assay with SK-MEL-28 melanoma; 99.3% with SK-MEL-2 melanoma; 81.2% in the assay with EKVX NSCLC. The growth with SN12C renal was 109%; in the assay on UO-31 renal, 88.3%; in the assay with TK-10 renal, 105%; in the assay on ACHN renal, 101%; with A498 renal it was 66.4%; with CCRF-CEM leukemia, 111%. Also, the growth in the assay on MOLT-4 leukemia is 82.7%; in the assay with SR leukemia, 76.1%.

For `CCN1CCN(c2ccc(NC(=O)Nc3nc4ccc(-c5ccccc5OC)cc4s3)cc2)CC1`, the growth with HCT-15 colon is -83.2% (active); in the assay with HT29 colon, -92% (active); in the assay with SNB-75 CNS, -19.8% (active); with SNB-19 CNS, -82.8% (active); in the assay on U251 CNS, -87% (active); in the assay on PC-3 prostate it was -83.8% (active). The growth in the assay with SK-MEL-5 melanoma was -98.8% (active); with UACC-62 melanoma, -85.3% (active); in the assay with LOX IMVI melanoma it was -86.4% (active); with SK-MEL-28 melanoma, -79.3% (active); with SK-MEL-2 melanoma it was -65.5% (active); with EKVX NSCLC, -68.4% (active). Further, the growth with SN12C renal was -82.1% (active); with UO-31 renal it was -91.6% (active); with TK-10 renal it was -48% (active); with ACHN renal it was -95.5% (active); in the assay on A498 renal, 70.2%; in the assay on CCRF-CEM leukemia, -17.3% (active). Besides, the growth in the assay with MOLT-4 leukemia is -51.7% (active); in the assay on SR leukemia, -38% (active).

As to `CCOC(=O)/C(=C/c1c(-c2ccccc2)[nH]c2ccccc12)C(=O)c1ccc(Cl)cc1`, the growth in the assay with HCT-15 colon is 21.2%; in the assay with HT29 colon, 44%; in the assay on SNB-75 CNS, 35%; in the assay with SNB-19 CNS it was 79.4%; in the assay on U251 CNS, 50.5%; in the assay with PC-3 prostate, 12.5%. For the same molecule, the growth with SK-MEL-5 melanoma is 53.4%; in the assay on UACC-62 melanoma it was 43.5%; in the assay with LOX IMVI melanoma it was 44.3%; with SK-MEL-28 melanoma it was 75.6%; in the assay with SK-MEL-2 melanoma, 61.8%; in the assay with EKVX NSCLC it was 30.6%. The growth in the assay with SN12C renal was 56%; with UO-31 renal it was 57.9%; in the assay on TK-10 renal, 82.2%; with ACHN renal it was 19.3%; in the assay on A498 renal it was 73.7%; in the assay on MOLT-4 leukemia, 1.71% (active). The growth in the assay on SR leukemia was 9.07% (active).

As to `CC(C)(C)c1ccc2oc(=O)n(SC(Cl)(Cl)Cl)c2c1`, the growth with HCT-15 colon is 99.1%; in the assay with HT29 colon it was 90.4%; with SNB-75 CNS, 98.1%; in the assay with SNB-19 CNS it was 112%; with U251 CNS, 104%; in the assay with PC-3 prostate it was 99.3%. Besides, the growth is 107% with SK-MEL-5 melanoma; 109% with UACC-62 melanoma; 93.4% with LOX IMVI melanoma; 112% in the assay with SK-MEL-28 melanoma; 93.9% in the assay with SK-MEL-2 melanoma; 92.2% in the assay on EKVX NSCLC. For the same molecule, the growth in the assay with SN12C renal was 102%; in the assay on UO-31 renal, 94.9%; in the assay with TK-10 renal, 92.4%; in the assay on ACHN renal, 106%; in the assay with A498 renal it was 109%; with MOLT-4 leukemia, 77.2%. Moreover, the growth in the assay with SR leukemia was 92.3%.

For `CC1CCN(CCCCCOc2ccc3oc4ccccc4c(=O)c3c2)CC1`, the growth was 35.7% with HCT-15 colon; 10.8% in the assay with HT29 colon; 84.7% in the assay on SNB-75 CNS; 87.5% in the assay with SNB-19 CNS; 67.5% with U251 CNS; 80.8% with PC-3 prostate. The growth in the assay on SK-MEL-5 melanoma was -12.2% (active); in the assay on UACC-62 melanoma, 14.3%; with LOX IMVI melanoma it was 53.3%; in the assay with SK-MEL-28 melanoma, 87.7%; in the assay with SK-MEL-2 melanoma, 102%; with EKVX NSCLC, 89%. For the same molecule, the growth with SN12C renal is 69.3%; in the assay on UO-31 renal, 63.1%; in the assay on TK-10 renal, 71.4%; in the assay with ACHN renal, 95.3%; in the assay with CCRF-CEM leukemia, 77.1%; in the assay on MOLT-4 leukemia, 53.2%. Moreover, in the assay with SR leukemia, the growth is 47.5%.
